This passage reports composite z-score and composite Z-score results from PubChem BioAssay.

The structures appear in SMILES notation. Active and inactive are the calls of the source.

One assay has as its target Albumin (Bos taurus) (UniProt P02769). In words: compounds binding labelled BSA control protein – biochemical, small-molecule microarray, Alexa647 label, 635/667 nm fluorescence, artefact control for SMM control protein annotation, profiling panel (AID 1118).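 Note: score merges 667 nm emission intensity and signal-to-noise per printed compound spot.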 The conditions noted are these: BSA-A647 binding, fluorescence 635 nm, higher = more signal.
Assay [1] can be described thus: probe aXIP binding to arrayed compounds – biochemical, NeuroSMM set, 635/667 nm fluorescence, primary screen (AID 1119).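 Note: probe is the protein aXip251-270 applied at 1 µg/mL to compound-printed slides; binding of probe to printed compounds measured as 667 nm fluorescence plus signal to noise.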 The conditions noted are these: small-molecule microarray, higher = more signal, called active from +8 up or from −8 down.
Assay [2] is described as follows: probe aNOTCH3 binding on compound microarray – biochemical, small-molecule microarray, 635/667 nm fluorescence, primary screen (AID 1120).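 Note: probe is a biotin-tagged antibody raised against NOTCH3 rather than NOTCH3 protein; score merges spot fluorescence near 667 nm with spot signal to noise.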 Particulars: higher = more signal.
Assay [3] is described as follows: probe aNOTCH2 binding on compound microarray – biochemical, small-molecule microarray, 635/667 nm fluorescence, primary screen (AID 1121).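 Note: score merges feature fluorescence read at 667 nm with its signal to noise.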 Particulars: higher = more signal.
Assay [4] concerns the target Carbonic anhydrase 2 (Homo sapiens) (UniProt P00918). In words: compounds binding carbonic anhydrase 2 – biochemical, small-molecule microarray, Alexa647-labelled CAII, profiling panel (AID 1122). The conditions noted are these: CAII-A647 binding fluorescence, higher = more signal.
Assay [5] in a line: COS7 lysate on small-molecule microarray, probe aHis, 635 nm (AID 1123).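 Note: z-score combines 667nm fluorescence intensity with signal-to-noise per printed compound spot.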 The conditions noted are these: COS7 cell lysate, fluorescence, higher = more signal.
Assay [6] in a line: probe aLAP1 signal on lysate-treated microarray – cell lysate, small-molecule microarray, COS7 lysate, primary screen (AID 1124).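 Note: lysate comes from COS7 cells expressing LAP1 and is applied at 0.3 µg/mL; score merges spot fluorescence near 667 nm with signal-to-noise over triplicate slides.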 Particulars: probe aLAP1, fluorescence, higher = more signal.
For a further assay, the system named is Sam68 (KHDRBS1). Nature of the assay: compounds binding KHDRBS1 protein – biochemical, small-molecule microarray, 635 nm fluorescence, primary screen (AID 1125).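 Note: score merges 667 nm channel intensity with signal to noise over triplicate slides.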 The conditions noted are these: higher = more signal.
In assay [7] the test system is Chordin-like protein 2 (CHRDL2). In words: compounds binding chordin-like 2 – biochemical, small-molecule microarray, 635 nm fluorescence, primary screen (AID 1126).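 Note: printed compound slides probed with Chrdl2 protein at 4 µg/mL for 1 h at 4 C; score merges 667 nm emission intensity with signal to noise over three replicate slides.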 Particulars: fluorescence 635 nm, higher = more signal.
In assay [8] the target is Concanavalin-A (Canavalia ensiformis) (UniProt P02866). In words: compounds binding concanavalin A lectin – biochemical, small-molecule microarray, Alexa647 label, 635 nm, artefact control for SMM control protein annotation, primary screen (AID 1127).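 Note: z combines 667 nm emission intensity with signal-to-noise across three replicate slides.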 Particulars: ConA-A647 binding fluorescence, higher = more signal.
Sequence of Concanavalin-A (Canavalia ensiformis) (P02866 whole entry, looked up): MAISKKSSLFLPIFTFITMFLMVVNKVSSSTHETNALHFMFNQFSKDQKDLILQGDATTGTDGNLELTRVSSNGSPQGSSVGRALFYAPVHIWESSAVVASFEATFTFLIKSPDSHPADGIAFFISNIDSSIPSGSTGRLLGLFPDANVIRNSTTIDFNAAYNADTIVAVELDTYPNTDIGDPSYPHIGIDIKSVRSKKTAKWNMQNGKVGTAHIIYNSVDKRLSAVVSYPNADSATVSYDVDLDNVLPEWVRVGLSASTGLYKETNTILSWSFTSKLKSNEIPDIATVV

Sequence of Albumin (Bos taurus) (P02769 whole entry, looked up): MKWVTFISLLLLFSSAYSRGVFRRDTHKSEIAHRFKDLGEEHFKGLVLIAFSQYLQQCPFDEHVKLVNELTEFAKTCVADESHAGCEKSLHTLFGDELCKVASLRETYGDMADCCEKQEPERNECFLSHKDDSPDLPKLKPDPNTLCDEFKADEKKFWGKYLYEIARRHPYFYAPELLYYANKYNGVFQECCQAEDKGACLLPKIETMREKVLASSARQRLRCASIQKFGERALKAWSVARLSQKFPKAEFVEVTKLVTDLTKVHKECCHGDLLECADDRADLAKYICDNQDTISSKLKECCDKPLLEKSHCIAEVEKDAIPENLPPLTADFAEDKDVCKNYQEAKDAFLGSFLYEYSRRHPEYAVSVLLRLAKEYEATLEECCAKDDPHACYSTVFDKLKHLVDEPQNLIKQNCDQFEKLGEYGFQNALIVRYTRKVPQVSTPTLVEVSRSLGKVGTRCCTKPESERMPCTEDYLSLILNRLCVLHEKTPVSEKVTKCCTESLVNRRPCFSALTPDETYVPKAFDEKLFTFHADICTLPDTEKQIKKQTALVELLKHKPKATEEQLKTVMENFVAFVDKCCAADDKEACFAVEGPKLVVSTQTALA

With `[N-]=[N+]=NCc1ccccc1[C@H]1OC(c2ccc(OCCCO)cc2)=N[C@@]1(CCS(=O)(=O)c1ccccc1)C(=O)NCCN1CCOCC1`, the composite z-score in the assay with Albumin (Bos taurus) is 0.888; in [2] it was 0.596; in assay [3] it was 0.163; in [4], 0.621; in assay [5] it was 2.76; in assay [6] it was 0.654. Further, the composite z-score was 1.3 in the assay on Sam68 (KHDRBS1), -0.222 in assay [7] and 0.944 in assay [8]. Further, the composite Z-score in assay [1] is 0.516 (inactive).
As to `CC(C)[Si]1(C(C)C)OCc2cc(-c3ccc(-c4ccc(Cl)c(Cl)c4)o3)nc(-c3ccc(Oc4ccccc4)cc3)c21`, the composite z-score is -0.753 with Albumin (Bos taurus); -0.292 in assay [2]; -0.197 in assay [3]; -0.554 in assay [4]; -0.558 in [5]; -0.397 in assay [6]. Also, the composite z-score in the assay with Sam68 (KHDRBS1) was -1.08; in assay [7] it was -1.24; in [8], -1.08. In assay [1], the composite Z-score was -1.23 (inactive).
On to `CC[C@@H]1C=C(C(=O)O)[C@H](c2cccc(Cl)c2)N1S(=O)(=O)c1ccc(C)cc1`, for which the composite z-score with Albumin (Bos taurus) is 0.951; in assay [2], -0.0581; in assay [3], 0.0274; in assay [4], 0.824; in assay [5] it was 2.46; in assay [6], 0.501. Moreover, the composite z-score with Sam68 (KHDRBS1) is 1.09; in assay [7], -0.682; in assay [8], 0.471. Moreover, the composite Z-score in assay [1] was -0.147 (inactive).
For the molecule `N#Cc1ccc(NN2C(C(O)c3ccc(B(O)O)cc3)C=CC3CN(c4ccccc4)C(=O)C32)cc1` (stereo not given), the composite z-score with Albumin (Bos taurus) was 0.813; in assay [2] it was -0.128; in assay [3] it was -0.188; in [4], 0.852; in [5], 0.417; in [6], -0.247. The composite z-score in the assay with Sam68 (KHDRBS1) is 0.141; in assay [7], -0.412; in [8] it was 0.133. Further, the composite Z-score in assay [1] is -0.254 (inactive).
For `COc1ccc(C#Cc2ccc3c(c2)[C@]2(C(=O)N3)[C@H](c3ccccc3OCCO)N3[C@H](c4ccccc4)[C@H](c4ccccc4)OC(=O)[C@H]3[C@@H]2C(=O)NC[C@H](O)c2ccccc2)cc1`, the composite z-score was 0.579 with Albumin (Bos taurus); 0.11 in assay [2]; -0.0942 in [3]; 0.373 in assay [4]; 1.98 in [5]; 0.359 in assay [6]. Further, the composite z-score with Sam68 (KHDRBS1) was 1.32; in [7], -0.0767; in assay [8] it was 1.07. Moreover, the composite Z-score in assay [1] is -0.419 (inactive).
Regarding `CC(C)C[C@@H]1NC(=O)[C@H]2C[C@@H](C(=O)O)[C@@H](c3cccc(OCCO)c3)N2C1=O`, the composite z-score in the assay with Albumin (Bos taurus) was -0.371; in [2] it was -0.0014; in assay [3] it was -0.0761; in assay [4], 0.265; in [5], 1.38; in assay [6], 0.327. The values for the composite z-score (in the assay with Sam68 (KHDRBS1); in assay [7]; in assay [8]) were 0.531, 1.12 and 0.587, respectively. In addition, in assay [1], the composite Z-score was -0.12 (inactive).
As to `CC(C)c1ccc(NN2C(C(O)C3CCCCC3)C=CC3C(=O)N(c4ccccc4)C(=O)C32)cc1` (stereo not given), the composite z-score in the assay with Albumin (Bos taurus) came out at 0.98; in [2] it was 0.286; in assay [3] it was 0.0836; in assay [4], 0.632; in assay [5], 1.78; in assay [6], 0.948. For the same molecule, the composite z-score in the assay on Sam68 (KHDRBS1) was 1.31; in [7], -0.261; in assay [8] it was 1.14. Further, the composite Z-score in assay [1] is 0.637 (inactive).
With `O=C1O[C@@H](c2ccccc2)[C@@H](c2ccccc2)N2[C@@H](c3ccccc3OCCO)[C@]3(C(=O)Nc4ccc(C#CC5(O)CCCCCC5)cc43)[C@@H](C(=O)N3CCCCCCC3)[C@H]12`, the composite z-score with Albumin (Bos taurus) was -0.411; in assay [2] it was 2.33; in assay [3], 1.21; in assay [4], 1.06; in [5], 5.19; in [6], 1.41. Further, the results for the composite z-score (with Sam68 (KHDRBS1); in assay [7]; in assay [8]) were 1.33, 1.69 and 0.93, respectively. In addition, in [1], the composite Z-score was 9.73 (active).
In the case of `CC(C)C(=C=CC[C@H](O)c1cccc(OCCO)c1)C[C@H](O)c1ccccn1`, the composite z-score was 0.481 with Albumin (Bos taurus); -0.0647 in [2]; -0.146 in assay [3]; 0.811 in assay [4]; 0.48 in assay [5]; 0.182 in [6]. Further, the composite z-score in the assay on Sam68 (KHDRBS1) was 0.353; in assay [7], -0.0719; in assay [8], 0.13. For the same molecule, in assay [1], the composite Z-score was -0.128 (inactive).
For the molecule `CCCNC(=O)[C@@]1(Sc2ccc(C)cc2)CC(=O)N(Cc2cc(C(F)(F)F)cc(C(F)(F)F)c2)[C@@H]1c1ccc(CO)cc1`, the composite z-score with Albumin (Bos taurus) was -0.919; in assay [2] it was -0.163; in [3], -0.169; in assay [4], 0.504; in [5], 0.506; in [6], -0.0318. Further, the composite z-score is -0.528 in the assay with Sam68 (KHDRBS1), -1.11 in assay [7] and -0.149 in assay [8]. Besides, in assay [1], the composite Z-score is -0.0135 (inactive).
Take `CC(=O)NCCCC[C@@H]1NC(=O)[C@H]2C[C@@H](C(=O)O)[C@@H](c3cccc(OCCO)c3)N2C1=O`: the composite z-score with Albumin (Bos taurus) was 0.757; in assay [2], 0.348; in assay [3], -0.0644; in assay [4] it was 0.415; in assay [5], 1.05; in assay [6], 1.32. The values for the composite z-score (in the assay on Sam68 (KHDRBS1); in assay [7]; in assay [8]) were 1.29, 1.11 and 0.587, respectively. For the same molecule, the composite Z-score in [1] is 0.446 (inactive).
As for `C[N+](C)(C)CCCC[C@@H]1NC(=O)[C@H]2C[C@@H](C(=O)NCCCCCN)[C@@H](c3ccc(O)cc3)N2C1=O`, the composite z-score with Albumin (Bos taurus) is 0.567; in assay [2] it was -0.0586; in assay [3], -0.053; in [4], 0.67; in [5] it was 1.14; in assay [6], 0.736. The composite z-score worked out at 1.3 with Sam68 (KHDRBS1), 0.444 in assay [7] and 1.18 in assay [8]. Moreover, the composite Z-score in assay [1] is -0.116 (inactive).
With `C=C[C@H](OC)[C@@H](O)c1ccc(OC)c(O)c1`, the composite z-score in the assay with Albumin (Bos taurus) is 0.985; in [2], -0.557; in assay [3], -0.19; in assay [4], 0.145; in assay [5] it was -0.651; in assay [6], -0.0037. The composite z-score with Sam68 (KHDRBS1) is -2.47; in [7], -1.01; in [8] it was -1.9. Besides, the composite Z-score in assay [1] is -0.272 (inactive).
As for `CC(C)(C)OC(=O)N1[C@@H](C=C(Br)Br)COC1(C)C`, the composite z-score with Albumin (Bos taurus) is -0.121; in [2], 0.0522; in [3], -0.104; in assay [4], -0.0481; in assay [5], 0.259; in assay [6], 0.136. Also, the figures for the composite z-score (in the assay with Sam68 (KHDRBS1); in assay [7]; in [8]) were 0.839, 0.644 and 0.556, respectively. For the same molecule, the composite Z-score in assay [1] was 0.274 (inactive).
Take `C=CCNC(=O)[C@H]1[C@@H]2C(=O)O[C@@H](c3ccccc3)[C@@H](c3ccccc3)N2[C@@H](c2ccc(O)cc2)[C@]12C(=O)Nc1ccc(C#CCC(C(=O)OC)C(=O)OC)cc12`: the composite z-score is 0.0574 with Albumin (Bos taurus); -0.217 in assay [2]; 0.0098 in assay [3]; 0.649 in assay [4]; 1.23 in assay [5]; 0.877 in [6]. Further, the composite z-score in the assay on Sam68 (KHDRBS1) was 0.421; in assay [7], 0.952; in assay [8], -0.273. The composite Z-score in [1] is -0.209 (inactive).
`C=CC[C@]1(C(=O)NCCN2CCOCC2)N=C(c2ccc(OCCCO)cc2)O[C@H]1c1ccccc1`: the composite z-score in the assay with Albumin (Bos taurus) was -0.051; in assay [2], 0.0813; in assay [3], 0.0564; in assay [4], 0.703; in [5], 1.51; in assay [6], 0.601. Also, the composite z-score in the assay with Sam68 (KHDRBS1) is 1.18; in assay [7] it was 0.708; in assay [8], 0.469. Also, the composite Z-score in assay [1] is 0.0999 (inactive).
